Composite z-score data for 36 compounds are collected here from PubChem BioAssay.

The nature of the test: small-molecule binders of probe aNOTCH3, primary screen, biochemical, small-molecule microarray, 635/667 nm fluorescence (AID 1120).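 Also: probe is a biotin-tagged antibody raised against NOTCH3 rather than NOTCH3 protein; score merges spot fluorescence near 667 nm with spot signal to noise.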 Particulars: higher = more signal.
In the case of `COCC(=C=CC[C@@H](O)c1ccccc1OCCO)C[C@@H](O)c1cc(Cl)cc(Cl)c1O`, the composite z-score came to 0.129.

As for `COc1ccc(C(=O)Nc2ccc(CN3C(=O)[C@@]4(O[C@@H](CCO)[C@H]([Si](C)(C)c5ccc(OC)cc5)[C@H]4C)c4ccccc43)cc2)cc1`, the composite z-score was found to be 0.0034.

Turning to `O=C1O[C@H](c2ccccc2)[C@H](c2ccccc2)N2[C@H]1[C@@H](C(=O)O)[C@]1(C(=O)Nc3ccc(C#CCCO)cc31)[C@H]2c1ccc(O)cc1`, the composite z-score is -0.0014.

`C=CC[C@@]1(C(N)=O)N=C(c2ccc(OCCCO)cc2)O[C@@H]1c1ccccc1CN=[N+]=[N-]` returned a composite z-score of 0.185.

For `COCCOC(=O)N1C(=O)[C@@]2(c3cc(C#CC4=CCCCC4)ccc31)[C@H](C(=O)N1CCc3cc(OC)c(OC)cc3C1)[C@H]1C(=O)O[C@H](c3ccccc3)[C@H](c3ccccc3)N1[C@@H]2c1ccc(OCCO)cc1`, the composite z-score is 0.0836.

Take `COc1ccc(C(O)C2C=CC3C(=O)N(c4ccccc4)C(=O)C3N2Nc2ccccc2F)cc1OCc1ccccc1` (stereo unspecified): the composite z-score was 0.837.

With `C=C(COC)/C(=C/C[C@@H](OC(C)=O)c1ccc(CO)o1)c1cnc2ccccc2c1`, the composite z-score came to 0.25.

Regarding `O=C1C[C@]2(c3ccc([N+](=O)[O-])cc3)C(=O)N(CCN3CCOCC3)c3cc(CO)ccc3[C@H]2N1C1CCCCC1`, the composite z-score is -0.221.

With `COC(=O)C=C(CC(O)c1cccc(Cl)c1)OC` (stereo unspecified), the composite z-score was 0.936.

As to `COc1cc2c(cc1OC)CN(C(=O)[C@@H]1[C@H]3C(=O)O[C@H](c4ccccc4)[C@H](c4ccccc4)N3[C@H](c3ccc(O)cc3)[C@@]13C(=O)Nc1ccc(C#CC4(O)CCCCCC4)cc13)CC2`, the composite z-score is -0.191.

`[N-]=[N+]=NCc1ccccc1C[C@@]1(C(=O)NCC(O)CO)N=C(c2ccc(OCCCO)cc2)O[C@@H]1c1ccccc1N=[N+]=[N-]` (stereo partly specified) yielded a composite z-score of 0.318.

For the compound `CCOC(=O)C[C@H]1[C@H](OC(=O)Cc2ccc3c(c2)OCO3)[C@@H](NC(=O)c2ccc(-c3ccccc3)cc2)c2cc(OCCCO)ccc2N1C(=O)c1ccc2ccccc2n1`, the composite z-score was -0.112.

As for `O=C(NCc1ccccc1)[C@@]1(Cc2ccccc2)N=C(c2ccc(OCCCO)cc2)O[C@H]1c1ccccc1`, the composite z-score worked out at 0.261.

`O=C1NC(=O)C2C1C=CC(C(O)c1ccccc1)N2Nc1ccc(Cl)cc1Cl` (stereo unspecified) returned a composite z-score of 0.405.

In the case of `CN(C)CCCNC(=O)[C@@]1(c2ccc([N+](=O)[O-])cc2)CC(=O)N(C2CCCCC2)[C@@H]1c1ccc(CO)cc1`, the composite z-score is -0.0795.

In turn, `COC(=O)[C@@]1(Cc2ccccc2)[C@H]2c3cc(C(=O)N4CCCC4)n(Cc4cccc5ccccc45)c3C[C@H]2CN1C(=O)c1ccccc1` returned a composite z-score of 1.44.

The compound `CC(C)(C)OC(=O)CC[C@@]1(C(N)=O)N=C(c2ccc(OCCCO)cc2)O[C@@H]1c1ccccc1` returned a composite z-score of 0.3.

On to `COc1cc2c(cc1O)C=[N+](Cc1cccc(OC(F)(F)F)c1)CC2`, for which the composite z-score was -0.0879.

Consider `C=C(C)C1C(=C)CN([C@H](CO)c2ccccc2)C1=O` (stereo partly specified), for which the composite z-score was -0.0967.

`COCCCNC(=O)C1N=C(c2ccc(OCCCO)cc2)N(c2ccccc2)O1` (stereo unspecified) showed a composite z-score of 0.0836.

As for `C=CC[C@@]1(C(=O)NCc2ccccc2)N=C(c2ccc(OCCCO)cc2)O[C@@H]1c1ccccc1N=[N+]=[N-]`, the composite z-score worked out at 0.355.

Consider `CCOc1cc(C(O)C2C=CC3C(=O)N(c4ccccc4)C(=O)C3N2Nc2ccccc2)ccc1O` (stereo unspecified), for which the composite z-score was -0.0647.

`O=C1O[C@H](c2ccccc2)[C@H](c2ccccc2)N2[C@H]1[C@@H](C(=O)NC[C@H](O)c1ccccc1)[C@]1(C(=O)Nc3ccccc31)[C@H]2c1ccc(OCCO)cc1`: the composite z-score is -0.0647.

The compound `COc1ccc(C(O)C2C=CC3C(=O)N(C)C(=O)C3N2N2CCCCC2)c2ccccc12` (stereo unspecified) displayed a composite z-score of 0.432.

`CN1C(=O)[C@]2(Cc3ccccc3)N=C(c3ccc(OCCCO)cc3)O[C@@H]2c2ccccc21`: the composite z-score amounted to 0.0927.

For `C=CCOC(=O)[C@H]1[C@@H]2C(=O)O[C@@H](c3ccccc3)[C@@H](c3ccccc3)N2[C@@H](c2ccc(OCCOC(=O)[C@@H]3C[C@@H]4C(=O)N[C@@H](CCCCN(C)C)C(=O)N4[C@@H]3c3ccc(O)cc3)cc2)[C@]12C(=O)Nc1ccc(I)cc12`, the composite z-score is -0.0111.

Compound `CC(C)(C)OC(=O)CC[C@@]1(C(=O)NCC(O)CO)N=C(c2ccc(OCCCO)cc2)O[C@@H]1c1ccccc1N=[N+]=[N-]` (stereo partly specified) returned a composite z-score of 0.183.

`O=C1NCC(=O)N2[C@@H]1C[C@@H](C(=O)O)[C@H]2c1cccc(OCCO)c1` yielded a composite z-score of 2.12.

For `CC(C)OC(=O)C=C1C[C@@H](c2ccccc2C(F)(F)F)O[C@@H](c2ccccc2C(F)(F)F)O1`, the composite z-score was -0.0044.

With `C=CCOC(=O)[C@@H]1[C@H]2C(=O)O[C@H](c3ccccc3)[C@H](c3ccccc3)N2[C@H](c2ccc(OCCOC(=O)[C@@H]3C[C@@H]4C(=O)N5CCC[C@H]5C(=O)N4[C@@H]3c3ccc(O)cc3)cc2)[C@@]12C(=O)Nc1ccc(I)cc12`, the composite z-score was -0.0831.

Take `COc1cc2c(cc1OC)CN(C(=O)[C@H]1[C@@H]3C(=O)O[C@@H](c4ccccc4)[C@@H](c4ccccc4)N3[C@@H](c3ccc(O)cc3)[C@]13C(=O)Nc1ccc(C#CC4=CCCCC4)cc13)CC2`: the composite z-score came to 0.533.

In the case of `COc1ccc(C(=O)Nc2ccc(CN3C(=O)[C@@]4(O[C@@H](CC(=O)N5CCC[C@H]5CO)[C@H]([Si](C)(C)c5ccc(OC)cc5)[C@H]4C)c4ccccc43)cc2)cc1`, the composite z-score was -0.0219.

`[N-]=[N+]=NCc1ccccc1C[C@]1(C(=O)NCC(O)CO)N=C(c2ccc(OCCCO)cc2)O[C@H]1c1ccccc1` (stereo partly specified) displayed a composite z-score of 0.062.

For the compound `COc1ccc([Si](C)(C)[C@H]2[C@H](CCO)O[C@@]3(C(=O)N(Cc4ccc(N5C(=O)COc6ccccc65)cc4)c4ccccc43)[C@@H]2C)cc1`, the composite z-score is -0.241.

Regarding `C=C(COC)/C(=C/C[C@H](OC(=O)c1ccncc1)c1ccc(OCCO)cc1)c1cnc2ccccc2c1`, the composite z-score was 0.227.

For the compound `C=CCOC(=O)[C@@H]1[C@H]2C(=O)O[C@H](c3ccccc3)[C@H](c3ccccc3)N2[C@H](c2ccc(OCCOC(=O)[C@@H]3C[C@@H]4C(=O)N[C@@H](Cc5ccccc5)C(=O)N4[C@@H]3c3ccc(O)cc3)cc2)[C@@]12C(=O)Nc1ccc(I)cc12`, the composite z-score amounted to 0.251.
